Reference: the supplement of paper PMC10849652
The full data set covers some 8,800 targets. This sample favours those with a hit. About 0.5% of all pairs of compound and target were hits.

Experiments:
Assay in all cases: log2 fold change, soluble protein after heating vs DMSO (PISA); higher = thermal stabilisation; K562 lysate, 10 uM; active = over 0.2 and 3.5 SD of the protein, either way, in both replicates (recomputed)
lapatinib = compound: CS(=O)(=O)CCNCc1ccc(-c2ccc3ncnc(Nc4ccc(OCc5cccc(F)c5)c(Cl)c4)c3c2)o1 [lapatinib]
In short: (§1)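 Pellets of K562 cells were dounce-homogenised in PBS pH 7.4 with 1 mM MgCl2, and the crude extract was held at 1 mg/mL protein for a 30 min treatment with 10 μM compound. Aliquots were heated for 3 min over 48°C-58°C and pooled before NP-40 was added to 0.5% at 4°C. The supernatant from 21,000xg for 90 min was quantified by TMTpro 16plex LC-MS/MS with channel sums equalised. Values are reported from duplicates as log-two fold change in thermal stability relative to solvent controls.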

pictilisib = compound: CS(=O)(=O)N1CCN(Cc2cc3nc(-c4cccc5[nH]ncc45)nc(N4CCOCC4)c3s2)CC1 [pictilisib]
In short: as §1

crizotinib = compound: C[C@@H](Oc1cc(-c2cnn(C3CCNCC3)c2)cnc1N)c1c(Cl)ccc(F)c1Cl [crizotinib]
In short: as §1

[1] = compound: C[C@H](C1=CC=C(C=C1)C(=O)NC2=C3C=CNC3=NC=C2)N
In short: as §1

duvelisib = compound: C[C@H](Nc1ncnc2nc[nH]c12)c1cc2cccc(Cl)c2c(=O)n1-c1ccccc1 [duvelisib]
In short: as §1

gandotinib = compound: Cc1cc(Nc2cc(CN3CCOCC3)c3nc(C)c(Cc4ccc(Cl)cc4F)n3n2)n[nH]1 [gandotinib]
In short: as §1

tozasertib = compound: Cc1cc(Nc2cc(N3CCN(C)CC3)nc(Sc3ccc(NC(=O)C4CC4)cc3)n2)n[nH]1 [tozasertib]
In short: as §1

doramapimod = compound: Cc1ccc(-n2nc(C(C)(C)C)cc2NC(=O)Nc2ccc(OCCN3CCOCC3)c3ccccc23)cc1 [doramapimod]
In short: as §1

bafetinib = compound: Cc1ccc(NC(=O)c2ccc(CN3CC[C@H](N(C)C)C3)c(C(F)(F)F)c2)cc1Nc1nccc(-c2cncnc2)n1 [bafetinib]
In short: as §1

[2] = compound: Cc1cccc(CC(=O)N2CCc3c2ccc(-c2cn(C)c4ncnc(N)c24)c3F)n1
In short: as §1

Measured: log2 fold change

TRIM44 (UniProt Q96DX7)
inactive: pictilisib -0.11 | crizotinib -0.018 | [1] 0.04 | duvelisib 0.007 | gandotinib 0.01 | tozasertib -0.04 | doramapimod 0.013 | bafetinib 0.031 | [2] -0.075
active: lapatinib -0.242

TBC1D23 (UniProt Q9NUY8)
UniProt Q9NUY8, sequence (Q9NUY8 whole entry, looked up): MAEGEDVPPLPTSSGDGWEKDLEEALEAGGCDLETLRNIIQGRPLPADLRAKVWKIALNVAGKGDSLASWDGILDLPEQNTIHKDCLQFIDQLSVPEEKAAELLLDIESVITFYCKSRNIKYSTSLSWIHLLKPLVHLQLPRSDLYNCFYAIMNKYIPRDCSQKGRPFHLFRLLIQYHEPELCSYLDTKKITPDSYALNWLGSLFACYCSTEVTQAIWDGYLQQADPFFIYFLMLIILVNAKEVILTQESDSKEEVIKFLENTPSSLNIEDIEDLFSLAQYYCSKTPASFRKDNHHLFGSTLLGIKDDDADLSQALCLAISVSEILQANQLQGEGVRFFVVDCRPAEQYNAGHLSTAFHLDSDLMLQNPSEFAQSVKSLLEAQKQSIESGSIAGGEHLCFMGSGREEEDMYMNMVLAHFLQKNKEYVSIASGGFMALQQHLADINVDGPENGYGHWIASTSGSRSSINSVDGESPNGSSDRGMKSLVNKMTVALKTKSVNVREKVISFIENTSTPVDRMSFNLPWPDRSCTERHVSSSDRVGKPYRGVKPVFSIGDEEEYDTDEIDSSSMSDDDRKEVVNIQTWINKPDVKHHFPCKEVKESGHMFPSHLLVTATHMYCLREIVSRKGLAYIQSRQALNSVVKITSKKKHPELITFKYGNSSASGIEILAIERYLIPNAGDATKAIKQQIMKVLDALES
inactive: lapatinib -0.007 | pictilisib -0.016 | crizotinib -0.031 | [1] -0.033 | duvelisib -0.012 | gandotinib 0.03 | tozasertib 0.034 | doramapimod 0.017 | bafetinib -0.027 | [2] 0.048

TOPBP1 (UniProt Q92547)
inactive: lapatinib 0.095 | pictilisib -0.037 | crizotinib 0.023 | [1] 0.206 | duvelisib -0.03 | gandotinib -0.048 | tozasertib -0.066 | doramapimod 0.056 | bafetinib -0.076 | [2] -0.017

THOC5 (UniProt Q13769)
inactive: lapatinib -0.036 | pictilisib -0.007 | crizotinib -0.011 | [1] -0.024 | duvelisib -0.009 | gandotinib -0.021 | tozasertib -0.01 | doramapimod 0.02 | bafetinib -0.009 | [2] 0.035

TUBB4B (UniProt P68371)
inactive: lapatinib 0.027 | pictilisib 0.017 | crizotinib -0.027 | [1] 0.053 | duvelisib -0.029 | gandotinib 0.004 | tozasertib 0.011 | doramapimod -0.024 | bafetinib 0.027 | [2] -0.043

TDRD3 isoform 3 (UniProt Q9H7E2)
inactive: lapatinib 0.005 | pictilisib -0.038 | crizotinib 0.024 | [1] 0.127 | duvelisib -0.02 | gandotinib -0.068 | tozasertib 0.034 | doramapimod -0.151 | bafetinib 0.093 | [2] 0.01

TFCP2 (UniProt Q12800)
inactive: lapatinib 0.043 | pictilisib 0.083 | crizotinib -0.093 | [1] 0 | duvelisib -0.016 | gandotinib 0.098 | tozasertib 0.021 | doramapimod 0.168 | bafetinib -0.075 | [2] 0.004

TGOLN2 isoform 7 (UniProt O43493)
UniProt O43493, sequence (O43493 whole entry, looked up): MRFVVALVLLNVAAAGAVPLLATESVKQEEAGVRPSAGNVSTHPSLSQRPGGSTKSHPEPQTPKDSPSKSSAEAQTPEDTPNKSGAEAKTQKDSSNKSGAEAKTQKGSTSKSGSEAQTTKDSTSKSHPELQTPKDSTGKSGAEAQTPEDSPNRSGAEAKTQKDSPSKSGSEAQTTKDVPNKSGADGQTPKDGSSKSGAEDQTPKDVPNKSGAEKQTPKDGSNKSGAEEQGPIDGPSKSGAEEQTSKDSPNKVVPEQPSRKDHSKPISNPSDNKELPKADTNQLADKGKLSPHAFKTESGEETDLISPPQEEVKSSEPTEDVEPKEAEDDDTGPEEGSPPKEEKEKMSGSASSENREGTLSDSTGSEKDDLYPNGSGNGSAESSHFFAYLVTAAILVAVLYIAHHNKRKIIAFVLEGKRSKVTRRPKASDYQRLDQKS
inactive: lapatinib -0.007 | pictilisib 0.001 | crizotinib 0.045 | [1] -0.051 | duvelisib 0.021 | gandotinib 0.034 | tozasertib -0.065 | doramapimod -0.03 | bafetinib 0.032 | [2] 0.034

TMEM87B (UniProt Q96K49)
inactive: lapatinib -0.044 | pictilisib 0.147 | crizotinib -0.017 | [1] 0.004 | duvelisib 0.039 | gandotinib -0.077 | tozasertib 0.068 | doramapimod 0.026 | bafetinib 0.126 | [2] 0

TRNAU1AP (UniProt Q9NX07)
inactive: lapatinib 0 | pictilisib -0.091 | crizotinib -0.019 | [1] -0.221 | duvelisib -0.058 | gandotinib 0.042 | tozasertib -0.018 | doramapimod 0.031 | bafetinib -0.001 | [2] 0.061

UFSP2 (UniProt Q9NUQ7)
inactive: lapatinib -0.02 | pictilisib -0.008 | crizotinib -0.022 | [1] -0.012 | duvelisib 0.009 | gandotinib -0.004 | tozasertib 0.017 | doramapimod 0.002 | bafetinib -0.028 | [2] 0.017

TUBA1C (UniProt Q9BQE3)
UniProt Q9BQE3, sequence (Q9BQE3 whole entry, looked up): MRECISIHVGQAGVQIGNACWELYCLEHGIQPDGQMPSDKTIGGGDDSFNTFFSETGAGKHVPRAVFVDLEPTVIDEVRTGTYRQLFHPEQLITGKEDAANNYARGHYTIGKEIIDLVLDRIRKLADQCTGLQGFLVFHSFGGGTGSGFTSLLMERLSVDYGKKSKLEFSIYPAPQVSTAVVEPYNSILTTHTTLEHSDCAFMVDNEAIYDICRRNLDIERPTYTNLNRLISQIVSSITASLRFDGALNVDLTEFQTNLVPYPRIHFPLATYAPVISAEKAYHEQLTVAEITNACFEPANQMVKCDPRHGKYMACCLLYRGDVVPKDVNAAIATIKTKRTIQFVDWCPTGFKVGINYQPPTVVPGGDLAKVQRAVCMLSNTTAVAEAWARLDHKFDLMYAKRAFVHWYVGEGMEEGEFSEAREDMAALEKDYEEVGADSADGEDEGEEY
inactive: lapatinib 0.004 | pictilisib -0.057 | crizotinib -0.045 | [1] -0.013 | duvelisib -0.019 | gandotinib 0.062 | tozasertib -0.008 | doramapimod -0.026 | bafetinib 0.005 | [2] 0.021

UBAP2 (UniProt Q5T6F2)
inactive: lapatinib -0.04 | pictilisib -0.079 | crizotinib 0.091 | [1] -0.173 | duvelisib -0.003 | gandotinib 0.095 | tozasertib -0.02 | doramapimod -0.097 | bafetinib -0.066 | [2] 0.061

TLE3 isoform 5 (UniProt Q04726)
inactive: lapatinib 0.011 | pictilisib 0.127 | crizotinib 0.001 | [1] -0.409 | duvelisib 0.031 | gandotinib -0.062 | tozasertib -0.089 | doramapimod -0.061 | bafetinib 0.084 | [2] 0.084

TPP2 (UniProt Q5VZU9)
active: [1] -0.309
inactive: lapatinib -0.023 | pictilisib 0.069 | crizotinib -0.057 | duvelisib 0.02 | gandotinib 0.104 | tozasertib -0.087 | doramapimod -0.029 | bafetinib -0.044 | [2] 0.137

TUBB2A (UniProt Q13885)
inactive: lapatinib 0.009 | pictilisib 0.011 | crizotinib -0.049 | [1] -0.016 | duvelisib -0.012 | gandotinib 0.028 | tozasertib -0.011 | doramapimod 0.004 | bafetinib 0.026 | [2] -0.005

TRIP13 (UniProt Q15645)
UniProt Q15645, sequence (Q15645 whole entry, looked up): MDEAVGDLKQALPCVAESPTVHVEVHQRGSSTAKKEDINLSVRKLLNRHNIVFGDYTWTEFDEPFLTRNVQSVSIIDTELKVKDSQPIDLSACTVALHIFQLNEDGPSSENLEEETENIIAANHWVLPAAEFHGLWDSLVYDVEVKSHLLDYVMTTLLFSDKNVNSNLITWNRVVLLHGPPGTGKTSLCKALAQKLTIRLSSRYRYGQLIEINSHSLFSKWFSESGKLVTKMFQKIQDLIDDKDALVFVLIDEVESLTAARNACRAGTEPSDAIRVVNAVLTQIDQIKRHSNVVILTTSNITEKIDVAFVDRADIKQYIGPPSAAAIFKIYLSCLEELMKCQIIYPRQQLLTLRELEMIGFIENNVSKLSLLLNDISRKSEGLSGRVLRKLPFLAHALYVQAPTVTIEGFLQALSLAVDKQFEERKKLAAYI
inactive: lapatinib -0.015 | pictilisib 0.014 | crizotinib -0.028 | [1] 0.039 | duvelisib -0.01 | gandotinib -0.187 | tozasertib 0.005 | doramapimod 0.026 | bafetinib -0.029 | [2] -0.045

TYMS (UniProt P04818)
UniProt P04818, sequence (P04818 whole entry, looked up): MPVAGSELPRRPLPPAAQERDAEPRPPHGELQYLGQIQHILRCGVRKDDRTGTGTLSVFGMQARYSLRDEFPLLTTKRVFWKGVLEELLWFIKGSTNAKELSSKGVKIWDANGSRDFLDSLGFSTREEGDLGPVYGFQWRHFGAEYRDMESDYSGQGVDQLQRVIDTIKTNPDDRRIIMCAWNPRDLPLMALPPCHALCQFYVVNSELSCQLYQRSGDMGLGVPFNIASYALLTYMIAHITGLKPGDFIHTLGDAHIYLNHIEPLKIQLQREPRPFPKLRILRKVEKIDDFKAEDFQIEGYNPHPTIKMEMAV
inactive: lapatinib -0.007 | pictilisib -0.017 | crizotinib 0.002 | [1] 0.003 | duvelisib 0.018 | gandotinib 0.058 | tozasertib 0.011 | doramapimod -0.019 | bafetinib -0.005 | [2] -0.017

TPST2 (UniProt O60704)
active: [1] -0.671
inactive: lapatinib 0.028 | pictilisib 0.621 | crizotinib -0.046 | duvelisib -0.029 | gandotinib 0.109 | tozasertib -0.043 | doramapimod 0.057 | bafetinib 0.022 | [2] 0.126

TBL3 (UniProt Q12788)
UniProt Q12788, sequence (Q12788 whole entry, looked up): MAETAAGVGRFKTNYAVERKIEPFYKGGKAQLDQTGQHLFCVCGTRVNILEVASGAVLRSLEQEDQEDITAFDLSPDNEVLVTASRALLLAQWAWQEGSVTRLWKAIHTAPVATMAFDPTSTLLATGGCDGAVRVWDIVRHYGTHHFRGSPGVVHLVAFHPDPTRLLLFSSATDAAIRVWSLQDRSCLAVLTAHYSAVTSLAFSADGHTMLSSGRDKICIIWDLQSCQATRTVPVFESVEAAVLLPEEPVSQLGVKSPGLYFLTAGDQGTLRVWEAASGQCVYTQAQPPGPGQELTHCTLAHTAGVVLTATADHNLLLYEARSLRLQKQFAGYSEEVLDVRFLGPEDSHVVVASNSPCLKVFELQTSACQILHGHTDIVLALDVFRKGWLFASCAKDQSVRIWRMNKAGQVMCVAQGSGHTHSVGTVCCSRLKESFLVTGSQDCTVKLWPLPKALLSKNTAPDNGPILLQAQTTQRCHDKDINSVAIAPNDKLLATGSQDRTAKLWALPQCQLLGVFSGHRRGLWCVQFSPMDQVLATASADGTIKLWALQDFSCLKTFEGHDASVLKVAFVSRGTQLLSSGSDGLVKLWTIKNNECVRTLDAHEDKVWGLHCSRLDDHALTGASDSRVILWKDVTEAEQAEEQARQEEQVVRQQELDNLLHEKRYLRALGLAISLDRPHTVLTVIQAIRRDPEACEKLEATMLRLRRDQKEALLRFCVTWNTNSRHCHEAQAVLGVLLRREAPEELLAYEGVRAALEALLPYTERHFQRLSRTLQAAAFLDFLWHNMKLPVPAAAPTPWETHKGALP
inactive: lapatinib -0.022 | pictilisib -0.027 | crizotinib -0.017 | [1] -0.028 | duvelisib -0.009 | gandotinib -0.05 | tozasertib -0.008 | doramapimod -0.024 | bafetinib -0.019 | [2] 0.04

TRAF2 isoform 2 (UniProt Q12933)
inactive: lapatinib -0.032 | pictilisib 0.004 | crizotinib -0.032 | [1] -0.047 | duvelisib 0.006 | gandotinib -0.045 | tozasertib 0.007 | doramapimod 0.005 | bafetinib -0.011 | [2] 0.053

TTI2 (UniProt Q6NXR4)
inactive: lapatinib -0.033 | pictilisib -0.033 | crizotinib -0.016 | [1] -0.032 | duvelisib -0.018 | gandotinib -0.023 | tozasertib 0.004 | doramapimod -0.023 | bafetinib -0.017 | [2] 0.082

TCP11L1 (UniProt Q9NUJ3)
inactive: lapatinib -0.008 | pictilisib -0.028 | crizotinib -0.022 | [1] -0.204 | duvelisib -0.024 | gandotinib 0.066 | tozasertib -0.069 | doramapimod -0.017 | bafetinib -0.007 | [2] 0.146

TUBGCP2 isoform 4 (UniProt Q9BSJ2)
inactive: lapatinib -0.008 | pictilisib -0.029 | crizotinib -0.119 | [1] 0.08 | duvelisib -0.001 | gandotinib -0.087 | tozasertib 0.002 | doramapimod 0.033 | bafetinib 0.002 | [2] 0.009

TLE3 isoform 4 (UniProt Q04726)
inactive: lapatinib -0.01 | pictilisib 0.008 | crizotinib 0.003 | [1] 0.004 | duvelisib -0.015 | gandotinib 0 | tozasertib -0.029 | doramapimod -0.016 | bafetinib 0.1 | [2] -0.048

TUBB (UniProt P07437)
UniProt P07437, sequence (P07437 whole entry, looked up): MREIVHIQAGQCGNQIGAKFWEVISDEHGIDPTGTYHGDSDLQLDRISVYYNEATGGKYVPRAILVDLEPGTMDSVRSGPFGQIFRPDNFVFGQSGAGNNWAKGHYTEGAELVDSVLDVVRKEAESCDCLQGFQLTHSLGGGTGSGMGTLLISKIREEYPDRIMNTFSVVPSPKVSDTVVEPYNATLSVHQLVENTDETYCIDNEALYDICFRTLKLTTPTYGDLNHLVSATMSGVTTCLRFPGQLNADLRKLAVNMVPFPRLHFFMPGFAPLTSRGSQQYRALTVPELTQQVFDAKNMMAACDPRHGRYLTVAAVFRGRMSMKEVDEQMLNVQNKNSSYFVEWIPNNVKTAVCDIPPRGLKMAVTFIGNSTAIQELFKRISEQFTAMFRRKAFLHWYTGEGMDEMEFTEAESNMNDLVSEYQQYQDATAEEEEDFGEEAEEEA
inactive: lapatinib -0.035 | pictilisib -0.002 | crizotinib -0.043 | [1] -0.005 | duvelisib 0.008 | gandotinib 0.065 | tozasertib -0.022 | doramapimod -0.047 | bafetinib 0.024 | [2] -0.01

TNPO3 (UniProt Q9Y5L0)
UniProt Q9Y5L0, sequence (Q9Y5L0 whole entry, looked up): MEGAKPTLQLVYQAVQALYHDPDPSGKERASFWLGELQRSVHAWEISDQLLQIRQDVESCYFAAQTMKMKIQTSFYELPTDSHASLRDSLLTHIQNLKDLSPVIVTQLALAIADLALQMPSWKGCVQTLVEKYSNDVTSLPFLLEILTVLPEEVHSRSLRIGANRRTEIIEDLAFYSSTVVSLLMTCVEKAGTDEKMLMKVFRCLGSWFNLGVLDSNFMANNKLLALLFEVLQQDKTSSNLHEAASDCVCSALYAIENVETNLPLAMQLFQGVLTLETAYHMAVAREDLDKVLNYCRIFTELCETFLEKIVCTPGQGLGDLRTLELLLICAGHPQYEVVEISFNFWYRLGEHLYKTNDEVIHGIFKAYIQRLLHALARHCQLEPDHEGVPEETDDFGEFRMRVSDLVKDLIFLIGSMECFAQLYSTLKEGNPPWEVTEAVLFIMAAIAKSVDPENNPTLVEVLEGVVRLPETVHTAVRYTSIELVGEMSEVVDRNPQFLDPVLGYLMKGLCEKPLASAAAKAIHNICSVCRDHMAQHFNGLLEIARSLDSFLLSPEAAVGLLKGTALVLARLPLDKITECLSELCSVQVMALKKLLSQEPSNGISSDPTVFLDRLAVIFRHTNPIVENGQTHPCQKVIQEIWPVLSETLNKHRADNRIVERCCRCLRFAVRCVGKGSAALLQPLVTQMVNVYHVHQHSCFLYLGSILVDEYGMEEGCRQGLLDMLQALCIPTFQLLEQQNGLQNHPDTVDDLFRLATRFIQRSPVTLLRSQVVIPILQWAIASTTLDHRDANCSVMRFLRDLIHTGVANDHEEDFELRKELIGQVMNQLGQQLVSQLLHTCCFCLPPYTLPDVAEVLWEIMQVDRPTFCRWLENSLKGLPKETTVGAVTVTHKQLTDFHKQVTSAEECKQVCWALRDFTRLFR
inactive: lapatinib -0.024 | pictilisib -0.001 | crizotinib 0.01 | [1] -0.015 | duvelisib 0.025 | gandotinib -0.006 | tozasertib -0.036 | doramapimod -0.024 | bafetinib -0.028 | [2] 0.026

TP53RK (UniProt Q96S44)
inactive: lapatinib -0.011 | pictilisib 0.026 | crizotinib 0.042 | [1] 0.042 | duvelisib -0.029 | gandotinib -0.041 | tozasertib -0.01 | doramapimod -0.029 | bafetinib -0.032 | [2] 0.035

TECR (UniProt Q9NZ01)
UniProt Q9NZ01, sequence (Q9NZ01 whole entry, looked up): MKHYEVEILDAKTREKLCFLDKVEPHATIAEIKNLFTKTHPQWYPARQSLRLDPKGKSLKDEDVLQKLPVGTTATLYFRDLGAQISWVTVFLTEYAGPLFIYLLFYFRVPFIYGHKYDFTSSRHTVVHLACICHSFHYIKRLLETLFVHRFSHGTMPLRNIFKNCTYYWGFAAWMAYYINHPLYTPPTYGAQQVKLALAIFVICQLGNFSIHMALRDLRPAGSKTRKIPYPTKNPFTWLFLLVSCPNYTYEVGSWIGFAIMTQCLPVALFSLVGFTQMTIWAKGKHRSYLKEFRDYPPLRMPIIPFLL
inactive: lapatinib -0.082 | pictilisib -0.032 | crizotinib -0.138 | [1] 0.011 | duvelisib -0.056 | tozasertib 0.056 | doramapimod -0.045 | bafetinib -0.049 | [2] 0.015
active: gandotinib -0.448

TRMT2A (UniProt Q8IZ69)
inactive: lapatinib -0.01 | pictilisib -0.057 | crizotinib -0.017 | [1] -0.002 | duvelisib -0.036 | gandotinib -0.03 | tozasertib 0.001 | doramapimod -0.002 | bafetinib -0.016 | [2] 0.009

TK1 (UniProt P04183)
inactive: lapatinib -0.006 | pictilisib 0.022 | crizotinib 0.022 | [1] -0.133 | duvelisib 0.023 | gandotinib 0.062 | tozasertib 0 | doramapimod 0 | bafetinib 0.009 | [2] 0.021
